Laboratory results from PMC5540273 (PLoS ONE, 2017).

Assays:
Settings in all cases: concentration: 1 μM, replicates: in singlicate; n = 1
[1] = system: CDK4-cyclinD3
[2] = system: CDK4
[3] = system: CDK5
[4] = system: CDK7
[5] = system: CDK8
[6] = system: CDK9
[7] = system: CDKL1
[8] = system: CDKL2
[9] = system: CDKL3
[10] = system: CDKL5
[11] = system: CHEK1
[12] = system: CHEK2
[13] = system: CIT
[14] = system: CLK1
[15] = system: CLK2
[16] = system: CLK3
[17] = system: CLK4
[18] = system: CSF1R-autoinhibited
[19] = system: CSF1R
[20] = system: CSK
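Also: KINOMEscan kinase panel screen.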

Structure (SMILES)	%Inh [1]	%Inh [2]	%Inh [3]	%Inh [4]	%Inh [5]	%Inh [6]	%Inh [7]	%Inh [8]	%Inh [9]	%Inh [10]	%Inh [11]	%Inh [12]	%Inh [13]	%Inh [14]	%Inh [15]	%Inh [16]	%Inh [17]	%Inh [18]	%Inh [19]	%Inh [20]
COc1ccc(COc2cc(-n3cnc4ccccc43)sc2C(N)=O)cc1 [GSK1024304]	0%	40%	0%	0%	29%	0%	7%	18%	0%	0%	0%	0%	29%	27%	48%	17%	12%	0%	4%	0%
COc1cc2ncn(-c3cc(OCc4sccc4Cl)c(C(N)=O)s3)c2cc1OC [GSK448459]	0%	12%	0%	0%	69%	0%	23%	33%	0%	0%	0%	6%	27%	39%	23%	2%	14%	0%	18%	10%
O=C(NOCC1CC1)c1ccc(F)c(F)c1Nc1ccc(I)cc1Cl	0%	0%	5%	0%	0%	0%	0%	0%	20%	0%	0%	21%	0%	0%	3%	0%	0%	0%	0%	0%
[2H]C([2H])(c1cccc(C(F)(F)F)c1C)n1ccn2c(=O)nc(N3CCOCC3)cc12 [GSK2336394]	0%	14%	0%	0%	2%	0%	8%	22%	0%	0%	0%	0%	11%	20%	0%	14%	12%	0%	0%	0%
O=c1cc(N2CCOCC2)nc2n(Cc3cccc(C(F)(F)F)c3)ccn12 [GSK2297543]	7%	12%	0%	0%	16%	0%	0%	20%	0%	0%	0%	0%	27%	17%	20%	0%	6%	0%	0%	0%
CCc1nc(-c2cccc(C)c2)c(-c2ccnc(NCc3ccccc3)c2)s1	0%	0%	0%	0%	0%	1%	13%	0%	2%	0%	0%	10%	29%	0%	11%	0%	0%	0%	6%	0%
c1ccc(-c2n[nH]cc2-c2ccnc3ccccc23)nc1 [GW271431]	0%	0%	0%	0%	5%	0%	7%	5%	0%	6%	5%	0%	41%	28%	7%	55%	20%	11%	6%	0%
CC(=O)Nc1ccc(COc2ccc(Nc3ccnc4cc(-c5ccccn5)ccc34)cc2)cc1.Cl [GW440148]	0%	0%	0%	0%	8%	14%	7%	12%	0%	0%	1%	29%	20%	35%	0%	0%	0%	32%	99.3%	36%
COc1ccc(Nc2ncc(C#N)c(Nc3ccccc3C(N)=O)n2)cc1N1CCN(C)CC1.Cl [GSK1558669]	90%	93.9%	99.7%	99.8%	0%	72%	89%	94.7%	0%	29%	100%	78%	69%	99.8%	99.3%	85%	99.7%	67%	99.9%	85%
Fc1ccc(-c2ncn(CCCN3CCOCC3)c2-c2ccccn2)cc1 [SB-211742]	0%	0%	0%	0%	29%	0%	40%	49%	4%	5%	0%	0%	8%	8%	8%	3%	0%	0%	0%	0%
